What follows are sequences tested against TP53I13 (assay: pooled miR-30 sensor sort-seq; sequence = guide strand). Conditions: shRNA.
Note: reference of the scale not given here.

Sequence | sensor-assay potency score (higher = more potent)
TGACTTGAACAGACACAGCCCC | -0.111
TGAGCCTCTGTCCTGGAGCTGG | -1.27
TCGTGTGTAGGTCACTCTTGGT | -1.06
TAGAGGAAGGTGACATCCTCAG | -0.655
TTGGCCTTCAAGCTCCCTGGGG | -0.75
TTGGTGACACCTGCGGAGGCAG | -1.23
TTTCACAGTAGATCCATGCCTT | 0.393

Each sequence was assayed against TP73 in the same assay as above. Conditions: shRNA.

Sequence | sensor-assay potency score (higher = more potent)
TTGTAAACAGGCATGGCCCGGA | 0.143
TTACACATGAAGTTGTACAGGA | 1.03
TTGGGAGGTGAAATACTCGATG | -0.725
TCGAAGTAGGTGCTGTCTGGTT | -0.818
TGTAGCTGCCGAACTGTGCGGG | -0.215
TTTCACGACGTCGGTCACGTGC | -1.03
TCTGGTTCCAGAGAGCTCCAGA | 0.275
TGGAGCAGACTGTCCTTCGTTG | -1.24
TACACAGCTGCTGTTACACATG | -0.991
TAGAGTTTCTTCAAGAGCGGGG | 0.308
TTGGGTGTAGCTGCCGAACTGT | -0.212
TAGTACGTGTCCTCGTCTCCAT | -0.503

Each sequence was assayed against TPPP2 in the same assay as above. Conditions: shRNA.

Sequence | sensor-assay potency score (higher = more potent)
TTGTCAGTCATCTCTTCCCGTC | -0.714
TGTAACCACTCACATAGCCTGT | -0.785
TTGTTGCTTTAGTAGCGCCAGT | -1.46
TTGAACTGTTGAAACGTGATGG | 0.216
TTGTTGTTCATTTCAGTGCCAC | 0.0122
TCTTTGAACTGTTGAAACGTGA | -0.298
TTATTGTTTTCCAAGCTCCCTG | -0.417
TTCTTGGCCTTGACTTTGCTGA | -0.996
TTGCTGGTGTCTGTCAAACGGT | -1.11
TTGATGATTCTCCAAACGCAGC | -1.67
TTGTAACCACTCACATAGCCTG | -0.748
TTTGCTGAACACGATGTCCACG | -0.579

These sequences were tested against TPPP3 in the same assay as above. Conditions: shRNA.

Sequence | sensor-assay potency score (higher = more potent)
TTTCCGTCAGCCACCTTGCAGT | -0.592
TTGCCATTCATCTCTTGCCCAC | -1.13
ACTGTCGTCCAGGATGTCCTGC | -0.739
TTGTAGGCGCTCACGTAGCCAC | -1.01
TTGTGGGAGCCCGTGTATCTGC | -1.44
TTTAGTGACGCCCACATTGGCT | -0.692
TCGTCCAGGATGTCCTGCCGTC | -0.707
TTGGTCGCCAGCTCTTCCAGGG | -0.176
TTGACTTTGGAGAAGACGATGT | -0.378
